Many of the other results were omitted from the sample, so hits are more common in it than they were.
Algae TAG accum: increases triacylglycerol in Chlamydomonas reinhardtii; actives 0.84% (n = 44,000); calls only at 10 µM (by protocol); AID 1159537; Chlamydomonas reinhardtii TAG, Nile Red fluorescence, 72 h; call rule not given here;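 note: hits raise Nile Red signal meaning more stored TAG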
Calls only; i = inactive; + = active, no number.

SMILES	Algae TAG accum
CC(C)(C)c1nnc(NC(=O)c2ccc(Cl)cc2Cl)s1	i
COc1ccccc1CN1CCC(C(=O)N(CCN(C)C)Cc2ccccc2)CC1	i
CCC(CC)C(=O)Nc1ccc(C(=O)Nc2nccs2)cc1	+
Cc1ccc(Cn2cnc3sc4c(c3c2=O)CCC4)c(C)c1	i
c1coc(CN2CCN(C3CCCCCC3)CC2)c1	+
C=CCn1c(SCC(=O)O)nnc1-c1ccc([N+](=O)[O-])cc1	+
O=C(NCCNc1ccc([N+](=O)[O-])cc1Cl)c1ccccc1Cl	i
Cc1cc(OCC(=O)NCCc2nc3ccccc3[nH]2)ccc1C(C)C	i
CCc1nnc(NC(=O)c2cc(OC)c(OC)c(OC)c2)s1	i
CN(C)CCCOc1ccc(Cl)cc1Br	i
OCCN(CCO)Cc1ccccc1	i
O=C(Nc1c(F)c(F)c(F)c(F)c1F)c1ccncc1	i
O=C(Nc1ccccc1F)[C@@H]1C2C=CC(C2)[C@@H]1C(=O)O (some centres not stated)	i
O=C(O)CCS(=O)(=O)c1ccc(Cl)c(Cl)c1	i
OC1CCN(CC2CC3C=CC2C3)CC1 (configuration not stated)	i
CCOc1ccc(C(=O)Nc2c(C)cccc2C)cc1Br	i
CCN1CCN(C2CCC(C(C)(C)C)CC2)CC1 (configuration not stated)	+
CC(C)(Oc1ccc(Cl)cc1)C(=O)N1CCN(c2ccccn2)CC1	i
COc1cc(CN2CCN(c3ccc([N+](=O)[O-])cc3)CC2)cc(Br)c1O	i
CC(=O)N(C1=C(N(C)C)C(=O)c2ccccc2C1=O)c1ccc(Cl)c(Cl)c1	+
Cc1ccnc(NS(=O)(=O)c2ccc(NC(=O)c3cccc(N4C(=O)CCC4=O)c3)cc2)n1	i
CC(C)(Oc1ccc(Cl)cc1)C(=O)N1CCN(c2cccc(Cl)c2)CC1	i
CCOc1nc(NC2CCCCC2)nc(OCC)n1	i
CCCN1CCC(N2CCN(c3ccc([N+](=O)[O-])cc3)CC2)CC1	i
COc1cccc(C(=O)Nc2ccc(NC(=O)C(C)C)cc2)c1	i
SMILES	Algae TAG accum
Cc1ccc(OCCCCN2CCCC2)cc1C	+
N#C/C(=C\c1ccc(-c2ccc(Cl)cc2)o1)c1nn(CCO)c(N)c1C#N	i
Cc1ccc(NC(=O)CCC2CCCCC2)c([N+](=O)[O-])c1	i
CCOC(=O)N1CCN(Cc2ccc(Br)cc2)CC1	i
CN1CCCN(Cc2ccc([N+](=O)[O-])s2)CC1	i
Clc1ccc(CN2CCCCCCC2)cc1	i
COc1ccc(CN2CCN(CC3CC4C=CC3C4)CC2)cc1OC (configuration not stated)	+
C=CCc1ccccc1OCC(O)CN(C)C1CCCCC1 (configuration not stated)	+
Cc1ccc(C(=O)Nc2nccs2)cc1Br	i
Cc1ccc(OCCCCN2CCOCC2)cc1	+
Cc1ccc(C)c(N2CCN(C3CCCCCC3)CC2)c1	+
O=C(COc1ccc(Cl)cc1)N1CCN(c2cccc(Cl)c2)CC1	i
O=C(Nc1cccc(Cl)c1)c1ccc(N2CCOCC2)c([N+](=O)[O-])c1	i
Cn1cccc1CN1CCN(Cc2ccco2)CC1	i
COc1ccc(OCCOc2ccc(F)cc2)cc1	i
O=C(CCC1CCCCC1)Nc1cc(C(=O)O)cc(C(=O)O)c1	i
CCN1CCN(S(=O)(=O)c2ccc([N+](=O)[O-])cc2)CC1	i
Cc1cc2c(cc1Br)NC(=O)C21C(C#N)=C(N)OC2=C1C(=O)CC(C)C2 (configuration not stated)	i
Fc1cccc(F)c1CN1CCOCC1	i
O=C(C1=C(O)C(=O)N(CCN2CCOCC2)C1c1ccc(F)cc1)c1ccco1 (configuration not stated)	i
O=C(Nc1cccc([N+](=O)[O-])c1)c1ccccc1Cl	i
COc1ccc(/C=C(/NC(=O)c2ccco2)C(=O)Nc2cccc(C(C)=O)c2)cc1	i
COc1cc(OC)c(OC)cc1CN1CCN(c2cc(C)ccc2C)CC1	i
O=C(COc1ccc(Cl)cc1)Nc1nccs1	i
Cc1ccc(OCCN2CCCC2)cc1C	i
SMILES	Algae TAG accum
CCN1CCC(N2CCN(c3ccc(Cl)cc3)CC2)CC1	+
Cc1cccc(C(=O)Nc2cc(C)ccc2C)c1	i
CN1CCN(S(=O)(=O)c2ccc(-c3ccc(S(=O)(=O)N4CCN(C)CC4)cc3)cc2)CC1	i
Clc1ccc(N2CCN(Cc3cccs3)CC2)cc1	i
COc1ccc(C(=O)NCCN2CCOCC2)cc1[N+](=O)[O-]	+
CCCC(=O)Nc1ccc(NC(=O)COc2ccccc2)cc1	i
CC1CN(CC(O)COc2ccc(Br)cc2)CC(C)O1 (configuration not stated)	i
CC(C)(C)c1ccc(OCC(O)CN)cc1 (configuration not stated)	i
COc1cc(Cl)c(S(=O)(=O)NCCCN2CCOCC2)cc1Cl	+
CN(C)CCN1C(=O)C(O)=C(C(=O)c2cccs2)C1c1ccccc1F (configuration not stated)	i
COc1ccc(CCCC(=O)Nc2ccccc2F)cc1	i
CCCN1C(=O)c2ccc(C(=O)Nc3ccc(O)cc3)cc2C1=O	i
Cc1ccc(Cl)cc1NC(=O)C1C2C=CC(O2)C1C(=O)O (configuration not stated)	i
O=C(Nc1ccc(F)c(F)c1)c1ccc2c(c1)OCO2	i
O=C1c2cccc([N+](=O)[O-])c2C(=O)N1C1CCCCCCC1	i
O=C(NCCc1ccc(Cl)cc1)C(=O)Nc1nccs1	+
c1ccc(CN2CCC(N3CCN(Cc4ccco4)CC3)CC2)cc1	i
Cc1ccc(C(C)(C)C)c(OCCCCN2CCN(C)CC2)c1	i
O=[N+]([O-])c1ccc(CSc2nnc(Nc3ccccc3)s2)cc1	i
COc1cc(-c2ccc(NC(=O)c3ccco3)c(OC)c2)ccc1NC(=O)c1ccco1	+
c1cc2c(cc1CNC1CCCCC1)OCO2	i
O=C(CSc1nnnn1-c1ccc(Cl)cc1)Nc1ccc(Cl)cc1Cl	i
CCN1CCN(CC(O)COCCC23CC4CC(CC(C4)C2)C3)CC1 (configuration not stated)	+
CCc1ccc(NC(=O)c2ccco2)cc1	i
O=[N+]([O-])c1ccc(CN2CCc3ccccc3C2)cc1	+
SMILES	Algae TAG accum
O=C(c1ccccc1Cl)N1CCN(c2cccc(Cl)c2)CC1	i
COc1ccc(C(=O)Nc2ccc([N+](=O)[O-])cc2Br)cc1	i
COc1ccc([N+](=O)[O-])cc1NCc1ccco1	i
Brc1ccccc1OCCCN1CCOCC1	i
C=CCc1ccccc1OCC(O)CN1C(C)CCCC1C (configuration not stated)	i
COc1ccc(OCCCN2CCCC(C)C2)cc1 (configuration not stated)	+

From PubChem BioAssay
